For 19 molecules, growth inhibition, inhibition and outcome results are on record in PubChem BioAssay.

Test [1] in a line: antimalarial activity against Dd2 strain (AID 2302;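 active means growth inhibition above 50% at the single 2 µM test dose, taken to imply half-maximal potency below 2 µM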;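 further: 0% = DMSO untreated growth and 100% = chloroquine plus artemisinin killed control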). The following applies: P. falciparum Dd2 in RBCs, LDH growth readout, 72 h; at 2 µM; active compounds read high.
A short description of test [2]: human hepatoma cell viability loss – ATP luminescence, cytotoxicity control for P. falciparum antimalarial project, primary screen (AID 2303;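 active means inhibition above 50%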;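 further: 0% = DMSO wells and 100% = digitonin-killed cells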). The following applies: HepG2 viability, 24-48 h, at 10 µM, active compounds read high.
Test [3] deals with L-lactate dehydrogenase (Plasmodium falciparum (isolate CDC / Honduras)) (UniProt Q27743). Description: PfLDH activity inhibition – cell lysate, 3D7 strain, counter-screen for P. falciparum growth inhibition project (AID 2304).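 Further: 0% = vehicle and 100% = reference inhibitor.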 The settings on record: P. falciparum 3D7 crude extract, LDH APAD/NBT absorbance; at 2 µM; active compounds read high. (In general: Counterscreens check selectivity or assay interference.)
L-lactate dehydrogenase (Plasmodium falciparum (isolate CDC / Honduras)), sequence (Q27743 whole entry, looked up): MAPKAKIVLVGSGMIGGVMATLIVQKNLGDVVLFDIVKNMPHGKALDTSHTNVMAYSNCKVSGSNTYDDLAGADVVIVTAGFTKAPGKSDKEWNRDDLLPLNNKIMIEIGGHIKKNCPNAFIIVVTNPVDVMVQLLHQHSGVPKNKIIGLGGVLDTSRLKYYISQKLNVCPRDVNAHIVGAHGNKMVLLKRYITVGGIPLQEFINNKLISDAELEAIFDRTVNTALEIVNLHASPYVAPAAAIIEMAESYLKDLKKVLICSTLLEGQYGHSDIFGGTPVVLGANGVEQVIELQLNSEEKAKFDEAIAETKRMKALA

A short description of test [4]: inhibition of 3D7 malaria parasite growth – strain 3D7 (AID 2306).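 Further: 0% = DMSO wells and 100% = chloroquine plus artemisinin control wells.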 The settings on record: P. falciparum 3D7 erythrocytic growth, LDH absorbance, 72 h; at 2 µM; active compounds read high.
In test [5] the target is Calcium-dependent protein kinase 1 (Plasmodium falciparum (isolate 3D7)) (UniProt P62344). As to the kind of experiment: PfCDPK1 kinase inhibitors, biochemical, TCAMS library (AID 1159585; cut-off not given, nearly all actives have IC50 up to about 0.98 µM;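 further: inhibitors leave more ATP so luminescence rises with inhibition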). The settings on record: recombinant PfCDPK1, Kinase-Glo ATP depletion luminescence. For orientation: Kinase-Glo reads ATP consumption through a luciferase reaction.
Calcium-dependent protein kinase 1 (Plasmodium falciparum (isolate 3D7)), sequence (P62344 whole entry, looked up): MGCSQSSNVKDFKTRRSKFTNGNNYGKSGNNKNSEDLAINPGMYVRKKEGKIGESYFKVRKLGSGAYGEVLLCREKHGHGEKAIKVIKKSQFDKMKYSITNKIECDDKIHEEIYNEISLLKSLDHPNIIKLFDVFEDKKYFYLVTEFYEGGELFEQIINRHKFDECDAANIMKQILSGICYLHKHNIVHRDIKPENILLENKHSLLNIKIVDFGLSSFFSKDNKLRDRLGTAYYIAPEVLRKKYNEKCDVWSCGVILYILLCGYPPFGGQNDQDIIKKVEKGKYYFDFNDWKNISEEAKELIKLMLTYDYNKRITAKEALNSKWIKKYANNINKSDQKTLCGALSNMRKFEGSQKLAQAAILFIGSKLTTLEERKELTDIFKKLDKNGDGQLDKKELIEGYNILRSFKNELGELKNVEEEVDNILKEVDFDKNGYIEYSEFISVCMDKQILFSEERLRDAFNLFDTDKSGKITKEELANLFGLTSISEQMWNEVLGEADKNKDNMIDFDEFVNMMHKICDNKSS
Test [6] concerns the target Plasmodium falciparum protein kinase 6 (PK6, PF3D7_1337100) (UniProt Q8IDW1). Description: PfPK6 kinase inhibitors, biochemical, TCAMS library (AID 1159586). The following applies: recombinant PfPK6, Kinase-Glo ATP depletion luminescence.
Test [7] deals with Protein kinase 7 (PK7), Plasmodium falciparum 3D7 (PF3D7_0213400) (UniProt Q7YTF7). Description: inhibition of Plasmodium PK7 catalytic activity – biochemical, TCAMS antimalarial set, Kinase-Glo luminescence (AID 1159587). The following applies: recombinant PfPK7, Kinase-Glo ATP depletion luminescence.
Protein kinase 7 (PK7), Plasmodium falciparum 3D7 (PF3D7_0213400), sequence (Q7YTF7 1-343): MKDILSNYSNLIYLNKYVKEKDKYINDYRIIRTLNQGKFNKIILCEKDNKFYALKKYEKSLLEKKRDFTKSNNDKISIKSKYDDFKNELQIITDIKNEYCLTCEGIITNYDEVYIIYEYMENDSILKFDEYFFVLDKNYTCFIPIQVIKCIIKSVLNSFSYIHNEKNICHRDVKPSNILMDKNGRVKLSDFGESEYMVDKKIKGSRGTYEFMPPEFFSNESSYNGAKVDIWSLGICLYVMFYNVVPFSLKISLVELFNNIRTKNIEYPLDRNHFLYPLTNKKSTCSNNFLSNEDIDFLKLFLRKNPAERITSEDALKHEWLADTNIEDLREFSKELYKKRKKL
The target in test [8] is Calcium-dependent protein kinase 4 (Plasmodium falciparum (isolate 3D7)) (UniProt Q8IBS5). As to the kind of experiment: PfCDPK4 kinase inhibitors, biochemical, TCAMS library (AID 1159588; cut-off not given, nearly all actives have IC50 up to about 0.91 µM). The following applies: recombinant PfCDPK4, Kinase-Glo ATP depletion luminescence.
Calcium-dependent protein kinase 4 (Plasmodium falciparum (isolate 3D7)), sequence (Q8IBS5 whole entry, looked up): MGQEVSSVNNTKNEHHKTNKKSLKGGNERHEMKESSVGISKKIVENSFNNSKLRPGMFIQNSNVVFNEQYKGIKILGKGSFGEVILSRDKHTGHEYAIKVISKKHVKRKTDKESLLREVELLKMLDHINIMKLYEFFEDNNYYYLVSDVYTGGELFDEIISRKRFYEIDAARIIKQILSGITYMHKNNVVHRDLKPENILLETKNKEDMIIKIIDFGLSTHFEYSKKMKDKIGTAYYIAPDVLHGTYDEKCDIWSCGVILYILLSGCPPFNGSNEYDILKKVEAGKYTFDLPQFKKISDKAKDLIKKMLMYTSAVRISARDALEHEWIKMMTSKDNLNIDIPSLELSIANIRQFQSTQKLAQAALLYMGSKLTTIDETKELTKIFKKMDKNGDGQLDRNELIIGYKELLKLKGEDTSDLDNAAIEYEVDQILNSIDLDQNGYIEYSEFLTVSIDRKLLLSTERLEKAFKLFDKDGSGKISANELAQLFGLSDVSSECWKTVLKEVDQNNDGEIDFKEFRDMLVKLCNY

Each structure is given as a SMILES string. Values without a mark were called inactive. For some assays here: Results with a measured potency or affinity are listed apart. Calls of active or inactive are those of the source. Unless noted, how the calls were made is not given here.

Plasmodium falciparum protein kinase 6 (PK6, PF3D7_1337100), sequence (Q8IDW1 1-305): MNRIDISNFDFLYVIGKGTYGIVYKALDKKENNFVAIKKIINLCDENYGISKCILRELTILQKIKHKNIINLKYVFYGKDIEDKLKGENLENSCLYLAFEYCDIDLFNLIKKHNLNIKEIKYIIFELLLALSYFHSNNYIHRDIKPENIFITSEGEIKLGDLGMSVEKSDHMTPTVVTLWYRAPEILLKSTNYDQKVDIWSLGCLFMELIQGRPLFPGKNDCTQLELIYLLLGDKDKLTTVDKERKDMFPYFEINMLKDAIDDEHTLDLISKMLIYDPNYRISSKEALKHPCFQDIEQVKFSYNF

The term inhibition denotes the drop in the measured response relative to a control, in per cent. `COC(=O)c1cccc(CNCc2ccc(-c3ccc(-c4nc5ccc(F)cc5[nH]4)cc3)cc2)c1`: the growth inhibition in test [1] is 95% (active); in test [4] it was 100% (active). Further, the figures for the inhibition in test [2] and in test [3] were 8% and 2%, respectively. In addition, the result in test [5], in test [6], in test [7] and in test [8] was inactive.
As to `COc1ccc2nccc(N3CCC(SCCNCc4cc5c(cn4)OCCO5)C3)c2n1` (configuration not stated), the growth inhibition is 100% (active) in test [1] and 101% (active) in test [4]. Moreover, the inhibition was 30% in test [2] and 2% in test [3]. For the same molecule, the result in test [5], in test [6], in test [7] and in test [8] was inactive.
Regarding `CCN(CC)CCN(Cc1ccc(-c2ccc(C(F)(F)F)cc2)cc1)C(=O)Cn1c(SCc2ccc(F)c(F)c2F)nc(=O)c2c1CCC2`, the growth inhibition in test [1] was 96% (active); in test [4] it was 91% (active). Moreover, the inhibition was 100% (active) in test [2] and -4% in test [3]. In addition, the outcome in test [5], in test [6], in test [7] and in test [8] was inactive.
For `COc1cc2c(cc1OC)CC(NCCCCCCNCCc1ccc(Cl)cc1)CC2` (configuration not stated), the growth inhibition in test [1] is -1%; in test [4] it was 98% (active). Besides, the values for the inhibition in test [2] and in test [3] were 50% (active) and 1%, respectively. For the same molecule, the result in test [5], in test [6], in test [7] and in test [8] was inactive.
For the molecule `CCN(CCO)CCc1cccc(Nc2nccc(-c3c(-c4ccc(NC(=O)C(C)(C)C)cc4)nn4ccccc34)n2)c1`, the growth inhibition in test [1] was 96% (active); in test [4], 101% (active). The inhibition in test [2] was 62% (active); in test [3], 4%. Also, the outcome in test [5], in test [6], in test [7] and in test [8] was inactive.
In the case of `Clc1ncnc2scc(-c3ccc(Br)cc3)c12`, the growth inhibition was 96% (active) in test [1] and 95% (active) in test [4]. Besides, the inhibition in test [2] is -3%; in test [3] it was -2%. Also, the result in test [5], in test [6], in test [7] and in test [8] was inactive.
Turning to `CC1(C)CN(CCC2CCC(NC(=O)/C=C/c3ccc(F)cc3F)CC2)Cc2ccc(C#N)cc21` (configuration not stated), the growth inhibition in test [1] is 77% (active); in test [4] it was 88% (active). Also, the results for the inhibition in test [2] and in test [3] were 39% and -6%, respectively. The result in test [5], in test [6], in test [7] and in test [8] was inactive.
Regarding `CS(=O)(=O)N(c1cccc(F)c1)c1cc(C(=O)N[C@@H](Cc2ccccc2)[C@H](O)CNCc2cccc(C(F)(F)F)c2)cc(N2CCCC2=O)c1`, the growth inhibition in test [1] was 92% (active); in test [4] it was 98% (active). In addition, the inhibition in test [2] is 14%; in test [3], 1%. Also, the result in test [5], in test [6], in test [7] and in test [8] was inactive.
`CCN1C(=O)C(CC(=O)Nc2cccc(Cl)c2)N(Cc2ccc(OC)c(OC)c2)C1=S` (configuration not stated): the growth inhibition in test [1] was 68% (active); in test [4], 100% (active). Also, the inhibition was 13% in test [2] and -8% in test [3]. Besides, the outcome in test [5], in test [6], in test [7] and in test [8] was inactive.
For `O=C(CCCCCNC(=O)c1ccc(O)c(-c2ccc(Cl)c(Cl)c2)c1)NC1CCCCCC1`, the growth inhibition is 3% in test [1] and 92% (active) in test [4]. For the same molecule, the inhibition in test [2] was -4%; in test [3] it was 2%. Further, the result in test [5], in test [6], in test [7] and in test [8] was inactive.
As for `Cc1[nH]c(C)c(-c2ccc(-c3ccc(OC(F)(F)F)cc3)nc2)c(=O)c1Cl`, the growth inhibition in test [1] and in test [4] was 95% (active) each time. The inhibition in test [2] was 11%; in test [3] it was -6%. Also, the outcome in test [5], in test [6], in test [7] and in test [8] was inactive.
Regarding `COc1ccc(NC(=O)[C@H](CC(C)C)Nc2cc(C)nc(NCC3CCCCC3)n2)cc1`, the values for the growth inhibition in test [1] and in test [4] were 92% (active) and 101% (active), respectively. In addition, the inhibition was 7% in test [2] and 2% in test [3]. Also, the result in test [5], in test [6], in test [7] and in test [8] was inactive.
Turning to `CCOc1cc(C=NNc2nc3ccccc3[nH]2)ccc1OCc1ccc([N+](=O)[O-])cc1`, the growth inhibition is 1% in test [1] and 100% (active) in test [4]. In addition, the inhibition in test [2] is 2%; in test [3], -6%. In addition, the result in test [5], in test [6], in test [7] and in test [8] was inactive.
On to `CCc1c[nH]c2c(N3CCCC3=O)cc(C(=O)N[C@@H](Cc3ccccc3)[C@H](O)CNC(C)(C)CCCC(C)C)cc12`, for which the growth inhibition in test [1] was 97% (active); in test [4], 96% (active). Moreover, the inhibition in test [2] is 22%; in test [3] it was 1%. The outcome in test [5], in test [6], in test [7] and in test [8] was inactive.
In the case of `CC(C)c1ccc(NC(=O)c2ccc(C(=O)NCC3CCN(CC4CCCCC4)CC3)cc2)cc1`, the growth inhibition was 18% in test [1] and 92% (active) in test [4]. The results for the inhibition in test [2] and in test [3] were 26% and -3%, respectively. The result in test [5], in test [6], in test [7] and in test [8] was inactive.
`CCCC(C)Nc1nc(C)cc(N[C@@H](Cc2ccccc2)C(=O)NCc2cccc(F)c2)n1` (some centres not stated): the growth inhibition in test [1] is 75% (active); in test [4] it was 100% (active). Further, the inhibition was 9% in test [2] and -2% in test [3]. Further, the result in test [5], in test [6], in test [7] and in test [8] was inactive.
Take `N#Cc1cccc(NC(=O)Nc2ccc(-c3csc(-c4nc5ccccc5[nH]4)c3)cc2)c1`: the growth inhibition in test [1] was 97% (active); in test [4], 103% (active). Besides, the figures for the inhibition in test [2] and in test [3] were 63% (active) and -3%, respectively. Moreover, the outcome in test [5], in test [6], in test [7] and in test [8] was inactive.
On to `CCn1c(Sc2ccc(C#N)c([N+](=O)[O-])c2)nnc1-c1ccc(OC)cc1`, for which the growth inhibition in test [1] was 94% (active); in test [4], 98% (active). For the same molecule, the inhibition is -8% in test [2] and 2% in test [3]. Moreover, the result in test [5], in test [6], in test [7] and in test [8] was inactive.
Regarding `CCCCCn1c(Sc2ccc(C#N)c([N+](=O)[O-])c2)nnc1-c1cccc(Cl)c1`, the growth inhibition in test [1] was 75% (active); in test [4], 95% (active). Also, the inhibition in test [2] was 4%; in test [3], -2%. Also, the outcome in test [5], in test [6], in test [7] and in test [8] was inactive.
